Measured values taken from PubChem BioAssay AID686935 (National Center for Advancing Translational Sciences (NCATS), 2013).
Inconclusive results are not listed. Where a call stands in place of a potency, no number is given. Active and inactive are the calls of the source. Calls follow the shape of the dose curve; as a rule, active = well fitted curve in the direction sought with a large enough effect; inconclusive = small, poorly fitted or top-dose-only effect, or another doubt; inactive = no such curve, though single readings can be large or run the other way.

Assay: qHTS Assay for Lipid Storage Modulators: CytotoxicityAssay against Probe and Analogs
Details: 3T3-L1 adipocytes cytotoxicity, imaging cell count; series mostly up to 20 µM
Excerpt: Storing lipids as a reservoir for energy or the anabolism of elementary metabolites is a common feature of probably all cells and is conserved from bacteria to humans. The universal cellular lipid storage organelle is the so-called lipid storage droplet (LD). Although ubiquitous, LDs share a simple structure composed of a hydrophobic core that harbors the storage lipids, which is shielded by a droplet-specific phospholipid monolayer to which proteins are attached. The current model of LD biogenesis involves an incorporation of the lipid core into the membrane leaflets of the endoplasmic reticulum (ER) followed by a subsequent budding-like maturation of a LD, which ultimately pinches off. Once released, LD volume can increase by localized lipogenesis or fusion of existing droplets. Storage lipids are re-mobilized enzymatically by lipase activity. Lipase regulation in the adipocyte is heavily studied and involves multiple components including catecholamine signaling, the LD-associated proteins Perilipin and comparative gene identification-58 (CGI-58) and at least two lipases named hormone sensitive lipase (HSL) and adipocyte triglyceride lipase (ATGL). LD regulation outside of the adipocyte is poorly understood and only few components are known. However, there is an urgent need to learn more about ectopic fat depots as mislocalized storage of lipids, for example in the liver or muscle, is an eminent health problem associated with insulin resistance or the metabolic syndrome. We developed a laser-scanning cytometer assay to enable 1,536-well screening and combined the results of the small molecules screen with an RNAi database based on lipid storage. In this assay we tested analogs of the probe in a cytotoxicity assay. NIH Molecular Libraries Probe Production Centers Network [MLPCN] NIH Chemical Genomics Center [NCGC] MLPCN Grant: MH085686 Assay Submitter (PI): Mathias Beller, Max-Planck-Institut fur Biophysikalische Chemie
3T3-L1 cells were obtained from ATCC (CL-173). Pre-adipocyte medium (PM-1),differentiation medium (DM-2) and after adipocyte medium (AM-1) were purchased from Zen-Bio (# PM-1-L1, DM-2-L1, AM-1-L1). […] of PM-1containing 3,000 cells was dispensed into each well of a 96-well plate (Corning, #3340), and the assay plates were incubated at 37 °C, 95% humidity and 5% CO2 for 3-5 days. The differentiation of pre-adipocyte to adipocyte was induced by removing the pre-adipocyte medium and replacing with […] of differentiation medium. […] of compounds at different concentrations dissolved in differentiation medium were added to the assay plates, along with medium exchange for differentiation to test their effects on adipocyte differentiation. The final DMSO concentration was 0.5%. Triacsin C (Sigma-Aldrich T-4540), an inhibitor of long-chain fatty acyl CoA synthetase that blocks synthesis of triglycerides, was used as a positive control for lipid under-storage. After 3 days, differentiation medium was replaced with 200ul of adipocyte maintenance medium and assay plates were incubated for 4 days. Cells were then fixed using4% of paraformaldehyde in PBS for 30 minutes at room temperature, washed 3 times with PBS buffer. Finally, the cells were stained using […] of PBS containing BODIPY lipid dye 493/530 (1:2000 -, Life Technologies, # D-3922), Hoechst 33342 (1:1000, Life Technologies, #H3570) and CellMask deep red dye (1:10,000 , Life Technologies, #H32721). Images were acquired using InCell 2000 (GE), number of cells, number of lipids, size of lipids and cells were analysis using GE Investigator software.

SMILES	Potency
CCOc1ccc(CCNC(=O)c2cc3sccc3n2Cc2ccccn2)cc1OCC	inactive
CCOC(=O)C1CCN(C(=O)C(C)(C)NC(=O)Nc2ccc(-c3ccccc3)cc2)CC1	inactive
CCOc1cc(F)c(CCNC(=O)c2cc3sccc3n2Cc2ccccc2)cc1OCC	inactive
CC(C)Oc1ccc(CCNC(=O)c2cc3sccc3n2Cc2ccccc2)cc1OC(C)C	inactive
CCOc1cc(CCNC(=O)c2cc3sccc3n2Cc2ccccc2)cc(F)c1OCC	7.08 µM (active)
CCOc1ccc(CCNC(=O)c2ccnn2Cc2cccc(C)c2)cc1OCC	inactive
CCOc1ccc(CCNC(=O)c2cccc(C(=O)c3ccccc3)c2)cc1OCC	inactive
CCn1c(C(=O)NCCc2ccc(OC)cc2)cc2sccc21	inactive
CCOc1ccc(CCNC(=O)c2cc3sccc3n2Cc2ccncc2)cc1OCC	inactive
CCOc1ccc(CCNC(=O)c2cc3sccc3n2Cc2ccccc2)cc1OCC	inactive
CCOc1ccc(CCNC(=O)c2cc3ccccc3o2)cc1OCC	inactive
CCOc1ccc(CCNC(=O)c2cc3sccc3n2C)cc1OCC	inactive
